Activity calls are given as the source filed them.
Experiments:
[1] = E. coli DRC41 culture turbidity changes, primary screen, E. coli filamentation inducer project, strain DRC41, OD650, 48 h (AID 1152);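 also: E. coli MC1000 strain DRC41 lacking acrAB efflux pump and sulA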; settings: E. coli DRC41 (acrAB sulA), higher = more signal, called active from +8 up or from −8 down
[2] = small-molecule binders of probe aLefty1, primary screen, biochemical, small-molecule microarray, 635/667 nm fluorescence (AID 1153); settings: higher = more signal;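 also: score merges spot fluorescence with signal-to-noise ratio from the scanned slide images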
[3] = PSAC antagonists in infected red cells, primary screen, cell-based, P. falciparum Indochina, OD700, 1 h (AID 1154); settings: P. falciparum Indochina infected RBC osmotic lysis, higher = more signal, called active from +8 up or from −8 down
[4] = PSAC antagonists in infected red cells, primary screen, cell-based, P. falciparum Indochina, OD700, 2 h (AID 1155);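 also: lysis reports solute entry through the parasite surface anion channel PSAC; channel blockers reduce lysis of infected cells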; settings: P. falciparum Indochina infected erythrocytes, osmotic lysis OD700; higher = more signal, called active from +8 up or from −8 down
[5] = osmotic lysis modulators in infected erythrocytes, primary screen, PSAC antagonist project, cell-based, P. falciparum Indochina, OD700, 3 h (AID 1156); settings: higher = more signal, called active from +8 up or from −8 down
[6] = PSAC antagonists in infected red cells, primary screen, cell-based, P. falciparum Indochina, OD700, 18 h (AID 1157); settings: P. falciparum Indochina infected erythrocytes, osmotic lysis OD700, 18 h; higher = more signal, called active from +8 up or from −8 down
[7] = modulators of S6 phosphorylation in cells, primary screen, cell-based, A549, cytoblot, luminescence, serum-stimulated (AID 1158); settings: A549 phospho-S6 cytoblot, 5 h, higher = more signal;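 also: serum-stimulated A549 lung adenocarcinoma cells; signal is phosphorylated S6 detected by cytoblot immunostaining with HRP secondary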
[8] = target: NADPH oxidase 2 (Homo sapiens) (UniProt P04839); assay: NOX2-dependent H2O2 signal modulators, primary screen, NOX inhibitor project, cell-based, HEK293-NOX2, PMA-stimulated, Amplex Red fluorescence (AID 1159); settings: 45 min, higher = more signal, called active from +8 up or from −8 down; also: test concentration not given here
[9] = target: NADPH oxidase 4 (Homo sapiens) (UniProt Q9NPH5); assay: NOX4-dependent H2O2 signal modulators, primary screen, NOX inhibitor project, cell-based, HEK293-NOX4, tetracycline-induced, Amplex Red fluorescence (AID 1160); settings: 45 min, higher = more signal, called active from +8 up or from −8 down
[10] = target: NADPH oxidase 5 (Homo sapiens) (UniProt Q96PH1); assay: NOX5-dependent H2O2 signal modulators, primary screen, NOX inhibitor project, cell-based, HEK293-NOX5, Amplex Red fluorescence (AID 1161); settings: HEK293-NOX5, ionomycin, 45 min, higher = more signal
[11] = A549 cell viability effects, profiling panel, calcein-AM fluorescence, 48 h, basal (AID 1162); settings: higher = more signal; also: test concentration not given here
[12] = adipocyte viability effects, profiling panel, cell-based, 3T3-L1 adipocytes, calcein-AM fluorescence, 48 h, basal (AID 1163); settings: 3T3-L1 adipocytes viability, higher = more signal; also: test concentration not given here
[13] = HepG2 cell viability effects, profiling panel, calcein-AM fluorescence, 48 h, basal (AID 1164); settings: higher = more signal; also: test concentration not given here
[14] = MM1S cell viability effects, profiling panel, calcein-AM fluorescence, 48 h, basal (AID 1165); settings: higher = more signal;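 also: viability of MM1S multiple myeloma cells under basal unstimulated conditions; test concentration not given here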
[15] = basal RPMI8226 viability, no added stimulus, profiling panel, cell-based, calcein-AM fluorescence, 48 h, PK04 Diversity Set (AID 1166); settings: RPMI8226 myeloma viability, higher = more signal;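 also: cells grown under basal conditions without added stimulus; test concentration not given here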
[16] = basal HepG2 mitochondrial membrane potential changes, profiling panel, cell-based, JC-1 fluorescence, 24 h, 100 nL compound (AID 1167); settings: higher = more signal; also: test concentration not given here
[17] = basal 3T3-L1 adipocyte mitochondrial potential changes, profiling panel, cell-based, JC-1 fluorescence, 3T3-L1 adipocytes, 24 h, 100 nL compound (AID 1168); settings: JC-1 mitochondrial fluorescence, higher = more signal, called active from +8 up or from −8 down; also: test concentration not given here
[18] = basal RPMI8226 mitochondrial membrane potential changes, profiling panel, cell-based, JC-1 fluorescence, 24 h, 100 nL compound (AID 1169); settings: RPMI8226 myeloma, JC-1 mitochondrial potential fluorescence, higher = more signal; also: test concentration not given here
[19] = basal MM1S mitochondrial membrane potential changes, profiling panel, cell-based, JC-1 fluorescence, 24 h, 100 nL compound (AID 1170); settings: higher = more signal; also: test concentration not given here
[20] = A549 lung cancer cell viability effects, profiling panel, resazurin fluorescence, 24 h, PK04 Diversity Set (AID 1171); settings: higher = more signal, called active from +8 up or from −8 down; also: test concentration not given here

Chain of NADPH oxidase 2 (Homo sapiens) (P04839 whole entry, looked up): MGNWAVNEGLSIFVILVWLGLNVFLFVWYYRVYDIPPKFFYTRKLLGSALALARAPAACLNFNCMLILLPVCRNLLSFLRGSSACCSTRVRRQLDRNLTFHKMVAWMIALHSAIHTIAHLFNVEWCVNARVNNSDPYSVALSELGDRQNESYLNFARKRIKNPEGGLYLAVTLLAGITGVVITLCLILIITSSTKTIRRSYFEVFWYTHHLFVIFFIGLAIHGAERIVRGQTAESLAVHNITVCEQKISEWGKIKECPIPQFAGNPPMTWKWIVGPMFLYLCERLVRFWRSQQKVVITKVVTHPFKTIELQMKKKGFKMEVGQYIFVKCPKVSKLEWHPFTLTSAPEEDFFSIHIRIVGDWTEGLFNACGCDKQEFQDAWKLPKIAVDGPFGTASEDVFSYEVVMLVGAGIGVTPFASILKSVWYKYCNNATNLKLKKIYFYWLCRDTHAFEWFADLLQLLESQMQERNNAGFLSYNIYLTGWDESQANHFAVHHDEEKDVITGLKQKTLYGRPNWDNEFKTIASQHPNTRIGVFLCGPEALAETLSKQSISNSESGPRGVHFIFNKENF
Chain of NADPH oxidase 4 (Homo sapiens) (Q9NPH5 whole entry, looked up): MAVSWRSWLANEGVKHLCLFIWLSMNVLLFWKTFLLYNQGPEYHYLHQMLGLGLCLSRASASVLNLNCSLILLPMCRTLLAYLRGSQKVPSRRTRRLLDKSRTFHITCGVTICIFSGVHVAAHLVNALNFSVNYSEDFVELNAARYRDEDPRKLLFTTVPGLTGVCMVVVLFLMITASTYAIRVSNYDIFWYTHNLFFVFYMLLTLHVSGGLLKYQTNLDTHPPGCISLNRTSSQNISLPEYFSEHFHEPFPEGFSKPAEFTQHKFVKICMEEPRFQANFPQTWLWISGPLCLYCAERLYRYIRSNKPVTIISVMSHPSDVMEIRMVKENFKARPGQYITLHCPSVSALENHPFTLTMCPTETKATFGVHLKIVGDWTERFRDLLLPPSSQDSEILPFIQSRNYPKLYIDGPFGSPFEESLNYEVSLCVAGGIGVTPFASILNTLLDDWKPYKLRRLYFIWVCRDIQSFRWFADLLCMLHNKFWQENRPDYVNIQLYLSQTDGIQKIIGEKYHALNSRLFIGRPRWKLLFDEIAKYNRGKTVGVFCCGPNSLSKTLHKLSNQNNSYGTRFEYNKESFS
Chain of NADPH oxidase 5 (Homo sapiens) (Q96PH1 whole entry, looked up): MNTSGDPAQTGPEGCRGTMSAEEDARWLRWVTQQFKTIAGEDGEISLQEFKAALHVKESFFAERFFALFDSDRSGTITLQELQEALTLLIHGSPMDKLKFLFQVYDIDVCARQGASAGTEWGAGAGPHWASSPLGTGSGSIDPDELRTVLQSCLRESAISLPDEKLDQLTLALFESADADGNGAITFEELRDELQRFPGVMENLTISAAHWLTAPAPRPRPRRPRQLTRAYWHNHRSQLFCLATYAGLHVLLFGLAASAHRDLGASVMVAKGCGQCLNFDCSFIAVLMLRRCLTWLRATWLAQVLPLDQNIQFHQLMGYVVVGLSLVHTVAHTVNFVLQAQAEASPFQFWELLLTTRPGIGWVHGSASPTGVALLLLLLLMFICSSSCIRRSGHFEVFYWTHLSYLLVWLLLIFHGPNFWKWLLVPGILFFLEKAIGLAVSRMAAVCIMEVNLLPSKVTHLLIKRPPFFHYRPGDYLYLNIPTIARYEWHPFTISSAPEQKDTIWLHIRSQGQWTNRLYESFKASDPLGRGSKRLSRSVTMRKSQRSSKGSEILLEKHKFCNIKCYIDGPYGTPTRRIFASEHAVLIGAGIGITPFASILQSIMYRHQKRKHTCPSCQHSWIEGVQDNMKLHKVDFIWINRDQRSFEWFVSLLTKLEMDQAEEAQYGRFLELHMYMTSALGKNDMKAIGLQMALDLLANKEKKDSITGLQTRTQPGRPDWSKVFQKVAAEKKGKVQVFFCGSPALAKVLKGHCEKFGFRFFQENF

SMILES | z-score [1] | composite z-score [2] | z-score [3] | z-score [4] | z-score [5] | z-score [6] | z-score [7] | z-score [8] | z-score [9] | z-score [10] | z-score [11] | z-score [12] | z-score [13] | z-score [14] | z-score [15] | z-score [16] | z-score [17] | z-score [18] | z-score [19] | z-score [20]
O=C1O[C@@H](c2ccccc2)[C@@H](c2ccccc2)N2[C@@H](c3ccc(OCCO)cc3)[C@]3(C(=O)Nc4ccc(C#CCCO)cc43)[C@@H](C(=O)NC[C@H](O)c3ccccc3)[C@H]12 | 0.591 (inactive) | 0.708 | 3.19 (inactive) | 1.4 (inactive) | 1.53 (inactive) | 0.688 (inactive) | 0.136 | 2.21 (inactive) | 1.71 (inactive) | 0.235 | 0.225 | -0.0616 | 0.808 | -0.301 | 0.407 | -0.821 | -1.33 (inactive) | -0.479 | -0.468 | -0.293 (inactive)
C=CCOC(=O)[C@H]1[C@@H]2C(=O)O[C@@H](c3ccccc3)[C@@H](c3ccccc3)N2[C@@H](c2ccc(OCCOC(=O)[C@H]3C[C@H]4C(=O)N[C@@H](CCCCN(C)C)C(=O)N4[C@H]3c3cccc(OCCO)c3)cc2)[C@]12C(=O)Nc1ccc(I)cc12 | -1.61 (inactive) | -0.156 | -1.87 (inactive) | 0.381 (inactive) | -0.0437 (inactive) | 0.375 (inactive) | -0.529 | 2.18 (inactive) | 1.01 (inactive) | 1.06 | -0.226 | -0.512 | 1.22 | -2.14 | -1.82 | -1.92 | -1.13 (inactive) | -0.157 | -0.465 | 0.477 (inactive)
[N-]=[N+]=Nc1ccccc1C[C@]1(C(=O)NCc2ccccc2)N=C(c2ccc(OCCCO)cc2)O[C@H]1c1ccccc1N=[N+]=[N-] | -0.107 (inactive) | -0.353 | 28.1 (active) | 28.7 (active) | 2.76 (inactive) | 5.76 (inactive) | 0.096 | -1.87 (inactive) | 0.483 (inactive) | -0.32 | -1.33 | 0.0309 | -1.2 | -2.94 | -3.55 | 1.58 | 0.00967 (inactive) | -1.18 | -2.49 | -1.6 (inactive)
COc1ccc([Si](C)(C)[C@H]2[C@H](CCO)O[C@@]3(C(=O)N(Cc4ccccc4)c4ccc(N5CCCCC5=O)cc43)[C@@H]2C)cc1 | 0.663 (inactive) | 0.0844 | 6.61 (inactive) | 2.24 (inactive) | 1.45 (inactive) | 1.72 (inactive) | 0.204 | -1.16 (inactive) | 0.636 (inactive) | 1.81 | -0.0531 | -0.627 | -3.62 | -2.03 | -4.53 | 2 | 0.355 (inactive) | -0.781 | 0.363 | -2.68 (inactive)
Cc1ccc(C2C3C(=O)CC4C(=O)N(c5ccccc5)C(=O)C4C3CN2S(=O)(=O)c2ccc(C)cc2)cc1 (stereo not given) | -0.339 (inactive) | 0.476 | 1.7 (inactive) | 0.714 (inactive) | 1.72 (inactive) | 0.438 (inactive) | -0.69 | 1.28 (inactive) | 0.793 (inactive) | -0.9 | -0.105 | -0.172 | 0.261 | 0.948 | 0.563 | 0.371 | 0.134 (inactive) | 0.515 | -0.878 | -0.821 (inactive)
C=CC[C@]1(C(=O)NCc2ccccc2)N=C(c2ccc(OCCCO)cc2)O[C@H]1c1ccccc1CN=[N+]=[N-] | -1.21 (inactive) | 0.0556 | 19.7 (active) | 2.93 (inactive) | 3.16 (inactive) | 0.986 (inactive) | -0.387 | -0.302 (inactive) | 0.617 (inactive) | -0.656 | -0.774 | 0.0129 | 0.22 | -1.28 | -1.81 | 0.24 | -0.889 (inactive) | -0.787 | 0.407 | 0.668 (inactive)
CC(C)C(=C=CC[C@H](O)c1ccc(CO)o1)CCO | -0.543 (inactive) | 0.0494 | 1.77 (inactive) | 0.408 (inactive) | 0.186 (inactive) | -0.012 (inactive) | -0.516 | 0.228 (inactive) | -0.345 (inactive) | -0.21 | -0.0934 | -0.33 | -0.0026 | -1.25 | -0.2 | -0.427 | -0.0538 (inactive) | -0.533 | 0.019 | -0.507 (inactive)
CC(C)NC(=O)[C@@]1(Cc2ccccc2I)c2ccccc2C(=O)N(Cc2ccccc2Cl)[C@H]1c1ccc(CO)cc1 | -0.522 (inactive) | 0.223 | 10.7 (active) | 1.77 (inactive) | 0.614 (inactive) | 1.06 (inactive) | 0.026 | 0.284 (inactive) | 0.904 (inactive) | 0.774 | -0.271 | 0.0063 | 0.768 | -1.59 | -2.03 | -0.274 | 0.131 (inactive) | 0.0101 | -0.756 | 0.0211 (inactive)
CC(=CC1CCCCC1)[C@@H](NC(=O)c1cccnc1)c1ccc(-c2ccccc2)cc1 | -2.67 (inactive) | 0.188 | 1.85 (inactive) | 0.943 (inactive) | -0.0465 (inactive) | 0.348 (inactive) | -0.849 | -1.27 (inactive) | -2.55 (inactive) | -0.0302 | -1.3 | -0.671 | -1.63 | -2.15 | -2.59 | -2.99 | -1.26 (inactive) | 0.597 | -0.462 | 1.49 (inactive)

Reference: PubChem BioAssay
